Measured values published in PubChem BioAssay AID1645856 (Buhrlage Lab, Dana-Farber Cancer Institute and Novartis …, 2021).
About 510 (1.1%) of roughly 47,000 compounds were called active. Rule as the data show it: active = inhibition above about 30%; inactive = the rest. What follows is part of a selection rich in actives, with near analogues and random picks from the rest.

Each compound was assayed against Ubiquitin carboxyl-terminal hydrolase 10 (Homo sapiens) (UniProt Q14694) (assay: blocks human USP10 ubiquitin-rhodamine cleavage (AID 1645856)). Settings: purified USP10, Ub-rhodamine fluorescence, 60 min; at 20 µM; stronger effect = higher value.
Chain of Ubiquitin carboxyl-terminal hydrolase 10 (Homo sapiens) (Q14694 whole entry, looked up): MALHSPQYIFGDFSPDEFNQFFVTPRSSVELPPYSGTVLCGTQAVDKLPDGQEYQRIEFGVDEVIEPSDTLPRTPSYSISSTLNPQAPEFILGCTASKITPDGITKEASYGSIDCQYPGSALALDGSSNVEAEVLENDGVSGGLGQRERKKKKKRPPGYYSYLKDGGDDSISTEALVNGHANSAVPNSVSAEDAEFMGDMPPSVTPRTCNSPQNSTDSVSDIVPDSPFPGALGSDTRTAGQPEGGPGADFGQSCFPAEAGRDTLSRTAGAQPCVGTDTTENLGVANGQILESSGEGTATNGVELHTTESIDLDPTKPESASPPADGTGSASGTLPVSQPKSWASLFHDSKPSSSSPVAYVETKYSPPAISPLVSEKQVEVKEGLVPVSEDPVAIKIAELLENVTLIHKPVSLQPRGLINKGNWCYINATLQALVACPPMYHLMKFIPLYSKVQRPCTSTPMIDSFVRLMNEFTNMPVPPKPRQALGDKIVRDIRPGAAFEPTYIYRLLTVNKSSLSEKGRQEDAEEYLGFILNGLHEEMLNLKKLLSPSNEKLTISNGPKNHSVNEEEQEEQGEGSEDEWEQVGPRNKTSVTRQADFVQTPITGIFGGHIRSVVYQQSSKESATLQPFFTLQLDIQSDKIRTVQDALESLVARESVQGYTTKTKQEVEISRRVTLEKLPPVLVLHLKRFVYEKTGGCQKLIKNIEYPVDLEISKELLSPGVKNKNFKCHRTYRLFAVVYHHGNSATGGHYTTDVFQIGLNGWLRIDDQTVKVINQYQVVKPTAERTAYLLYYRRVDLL

**Q.** How did the inhibition turn out when Cc1cc(=O)n(CC(=O)NCc2ccccc2)c(N2CCCC2)n1 was run?
**A.** Its inhibition is -2.48% (inactive).

**Q.** With COc1ccc(OC)c(NC(=O)CN2CCc3ccccc32)c1 as the compound, how does the inhibition read?
**A.** The inhibition was 0.258% (inactive).

**Q.** O=C(Cn1c(=O)n(Cc2ccc3c(c2)OCO3)c(=O)c2ccccc21)NCc1ccco1 was tested. Which inhibition did it give?
**A.** Its inhibition is 25.6% (inactive).

**Q.** For O=C(COc1ccc2ccccc2c1)NCc1nnnn1-c1ccc(Cl)cc1, which inhibition is on record?
**A.** The inhibition was 6.45% (inactive).

**Q.** For O=C(NCCc1ccccc1)c1ccc2c(=O)nc3c(-c4ccccc4F)n[nH]n3c2c1, which inhibition is on record?
**A.** The inhibition was 3.48% (inactive).

**Q.** How did the inhibition turn out when CCOc1ccc(NC(=O)Cn2cc(C(=O)c3ccc(Cl)cc3)c(=O)c3cc(OC)ccc32)cc1 was run?
**A.** Its inhibition is 27% (inactive).

**Q.** For COc1ccc(CCNC(=O)CCCn2c(=O)c3ccccc3n(CC(=O)OCc3ccccc3)c2=O)cc1OC, which inhibition is on record?
**A.** Its inhibition is 12.7% (inactive).

**Q.** With CN1CCC2(CN(c3ncccn3)CC23CCN(C(=O)Cc2ccccc2)CC3)C1=O (stereo unspecified) as the compound, how does the inhibition read?
**A.** Its inhibition is -1.5% (inactive).

**Q.** For Cc1ccc(CN2C(=O)C(CC(=O)Nc3ccccc3F)n3c2nc2ccccc23)cc1 (stereo unspecified), which inhibition is on record?
**A.** Its inhibition is 6.51% (inactive).

**Q.** Cn1ccnc1C(NC(=O)c1ccncc1)c1ccc(F)c(F)c1 (stereo unspecified) was tested. Which inhibition did it give?
**A.** The inhibition was -4.27% (inactive).

**Q.** For CCN1C(=O)[C@H]2CN(C(C)=O)C[C@H]2C12CCN(C(=O)NCCc1ccc(OC)cc1)CC2, which inhibition is on record?
**A.** Its inhibition is 0.803% (inactive).

**Q.** How did the inhibition turn out when Cc1ccc(CNC(=O)CCCn2c(=O)c3sccc3n(CC(=O)OCc3ccccc3)c2=O)cc1 was run?
**A.** Its inhibition is 53.7% (active).

**Q.** Cc1nc2c(c(C)c1CCC(=O)Nc1ccccc1F)c(=O)n(C)c(=O)n2C was tested. Which inhibition did it give?
**A.** The inhibition was 32.5% (active).

**Q.** Which inhibition does the source give for O=C(NCc1noc(C2CCCC2)n1)c1ccccc1 here?
**A.** Its inhibition is 3.21% (inactive).

**Q.** For Cc1ccccc1CNC(=O)Cn1c(=O)ccn(Cc2ccc(F)cc2)c1=O, which inhibition is on record?
**A.** The inhibition was 0.832% (inactive).

**Q.** For CC(C)Cn1cnc2nc(CSc3ccccc3NC(=O)Nc3ccccc3)cc(=O)n21, which inhibition is on record?
**A.** The inhibition was 2.5% (inactive).

**Q.** For Cc1cc(C)cc(NC(=O)c2cc(CN3CCOCC3)on2)c1, which inhibition is on record?
**A.** The inhibition was -1.83% (inactive).

**Q.** Which inhibition does the source give for Cc1ccc(-n2cc(-c3noc(C(=O)Nc4ccc(F)cc4C)n3)nn2)cc1 here?
**A.** The inhibition was 76.1% (active).

**Q.** How did the inhibition turn out when O=C(CN1CCCN(c2cc(-c3ccc(N4CCOCC4)cc3)ncn2)CC1)N1CCOCC1 was run?
**A.** The inhibition was -2.74% (inactive).

**Q.** For Cc1c(S(=O)(=O)Nc2ccc(F)cc2)cc(C(=O)N2CCCCC2)n1C, which inhibition is on record?
**A.** The inhibition was 1.47% (inactive).

**Q.** With Cc1ccc2[nH]c(=O)c(CN(CC3COCCO3)C(=O)Nc3ccccc3C)cc2c1 (stereo unspecified) as the compound, how does the inhibition read?
**A.** Its inhibition is -0.00505% (inactive).

**Q.** With CCOC(=O)N1CCN(Cc2nc3ccc([N+](=O)[O-])cc3c(=O)n2-c2cccc(OC)c2)CC1 as the compound, how does the inhibition read?
**A.** The inhibition was -1.3% (inactive).

**Q.** O=C(COC(=O)c1ccc(F)cc1)NC1CCCc2ccccc21 (stereo unspecified) was tested. Which inhibition did it give?
**A.** Its inhibition is -2.88% (inactive).

**Q.** How did the inhibition turn out when COc1ccc(NS(=O)(=O)c2cc(NC(=O)COc3ccccc3F)ccc2OC)cc1 was run?
**A.** Its inhibition is 3.65% (inactive).

**Q.** For N#Cc1ccccc1OCC(=O)Nc1ccc(-c2cn3ccsc3n2)cc1, which inhibition is on record?
**A.** Its inhibition is -4.52% (inactive).

**Q.** COc1cc(Cl)c(NC(=O)c2cc(-c3ccccn3)n[nH]2)c(OC)c1 was tested. Which inhibition did it give?
**A.** Its inhibition is 38% (active).

**Q.** For CC(C)c1ccc(NC(=O)C[n+]2cc(-c3ccc(F)cc3)n3c2CCC3)cc1, which inhibition is on record?
**A.** The inhibition was 0.686% (inactive).

**Q.** COc1cc(Cl)c(C)cc1Nc1ncnc2sccc12 was tested. Which inhibition did it give?
**A.** The inhibition was -4.4% (inactive).

**Q.** For O=C1CCCC2=C1C(c1ccc(C(=O)O)cc1)n1ncc(C(=O)Nc3ccc(F)cc3)c1N2 (stereo unspecified), which inhibition is on record?
**A.** The inhibition was -5.67% (inactive).

**Q.** COc1cccc(C(O)c2ncc(-c3ccc4ccccc4c3)[nH]2)c1 (stereo unspecified) was tested. Which inhibition did it give?
**A.** Its inhibition is -5.14% (inactive).

**Q.** O=C(CNC1CCCc2ccccc21)Nc1cc(S(=O)(=O)N2CCCCC2)ccc1Cl (stereo unspecified) was tested. Which inhibition did it give?
**A.** The inhibition was 1.62% (inactive).

**Q.** With O=S(=O)(c1ccc(F)c(Cl)c1)N1CCC(N2CCOCC2)CC1 as the compound, how does the inhibition read?
**A.** Its inhibition is 1.61% (inactive).

**Q.** With CCOC(=O)C1CCN(C(c2cccnc2)c2c(NC(C)=O)sc3c2CCCC3)CC1 (stereo unspecified) as the compound, how does the inhibition read?
**A.** Its inhibition is -3.05% (inactive).

**Q.** How did the inhibition turn out when COc1ccc(CC(=O)N2CCC3(C2)C(=O)N(C)c2ccccc23)cc1 (stereo unspecified) was run?
**A.** Its inhibition is -4.15% (inactive).

**Q.** Which inhibition does the source give for COc1ccccc1C1CC(c2c(O)n(C)c(=O)n(C)c2=O)=Nc2ccccc2S1 (stereo unspecified) here?
**A.** Its inhibition is 2.61% (inactive).

**Q.** How did the inhibition turn out when O=C(CSc1n[nH]c(-c2ccccc2Cl)n1)NCC1CCCO1 (stereo unspecified) was run?
**A.** The inhibition was -1.9% (inactive).

**Q.** C=C1CCC2[C@](C)(CCC[C@]2(C)C(=O)OC)[C@H]1CCc1ccoc1CNCC(=O)O (stereo partly specified) was tested. Which inhibition did it give?
**A.** Its inhibition is 3.42% (inactive).

**Q.** O=C(Nc1ccc(Cl)cc1F)c1cc(-c2ccccn2)n[nH]1 was tested. Which inhibition did it give?
**A.** Its inhibition is 10.2% (inactive).

**Q.** For CC(C)C(NS(=O)(=O)c1ccc(Cl)cc1)C(=O)OCC(=O)C12CC3CC(CC(C3)C1)C2 (stereo unspecified), which inhibition is on record?
**A.** The inhibition was 3.82% (inactive).

**Q.** With Nc1ccc(C(=O)OCC(=O)NC2CCCc3ccccc32)cc1[N+](=O)[O-] (stereo unspecified) as the compound, how does the inhibition read?
**A.** Its inhibition is 31.8% (active).

**Q.** Which inhibition does the source give for NC(=O)CCC(=O)N[C@H]1C[C@H]2CN(Cc3ccccc3)c3ccccc3CN2C1 here?
**A.** The inhibition was -7.81% (inactive).

**Q.** With CC1(C(N)=O)CN(Cc2ccnc(N3CCCC3)n2)CCO1 (stereo unspecified) as the compound, how does the inhibition read?
**A.** Its inhibition is -2.23% (inactive).

**Q.** COc1ccc(NS(=O)(=O)c2cc(NC(=O)/C=C/c3cccc(OC)c3)ccc2OC)cc1 was tested. Which inhibition did it give?
**A.** The inhibition was 0.326% (inactive).

**Q.** For COc1ccc2[nH]c3c(N4CCN(C5CCCCC5)CC4)ncnc3c2c1, which inhibition is on record?
**A.** Its inhibition is 2.49% (inactive).

**Q.** How did the inhibition turn out when CN1CC(=O)N(C2CCCNC2)Cc2c(NC3CCc4ccccc43)ncnc21 (stereo unspecified) was run?
**A.** Its inhibition is -1.83% (inactive).

**Q.** O=C1c2ccccc2C2c3[nH]c4ccccc4c3C(c3ccc(F)cc3)CN12 (stereo unspecified) was tested. Which inhibition did it give?
**A.** Its inhibition is -4.15% (inactive).

**Q.** How did the inhibition turn out when CN1c2ccccc2O[C@@H]2CC[C@@H](NC(=O)Cn3cccn3)[C@@H](O)[C@@H]21 was run?
**A.** Its inhibition is 0.781% (inactive).

**Q.** For Cc1nc2cc(-c3noc(-c4cnccn4)n3)ccc2n(C2CCCC2)c1=O, which inhibition is on record?
**A.** The inhibition was -3.38% (inactive).

**Q.** How did the inhibition turn out when Cc1ccc(CC(=O)N2CCCC(c3ccncn3)C2)s1 (stereo unspecified) was run?
**A.** The inhibition was -2.71% (inactive).

**Q.** Cc1c(C2CCN(C(=O)NCc3ccccc3)CC2)noc1N was tested. Which inhibition did it give?
**A.** Its inhibition is -2.52% (inactive).

**Q.** Which inhibition does the source give for COc1ccc(CNC2C3=C(CCCC3)C(=O)N2CCc2ccc(Cl)cc2)cc1 (stereo unspecified) here?
**A.** The inhibition was -0.147% (inactive).

**Q.** For COc1cccc(NC(=O)c2nn(-c3ccc(F)cc3)c(OC)cc2=O)c1, which inhibition is on record?
**A.** The inhibition was 0.262% (inactive).

**Q.** CC(C)CC1NC(=O)C2(CCN(C(=O)Nc3ccc(Cl)c(Cl)c3)CC2)NC1=O (stereo unspecified) was tested. Which inhibition did it give?
**A.** Its inhibition is 1.3% (inactive).

**Q.** How did the inhibition turn out when Cn1c(SCC(N)=O)nnc1-c1cc2ccccc2o1 was run?
**A.** Its inhibition is -1.83% (inactive).

**Q.** With Cc1ccc(Nc2nc(NCC(=O)Nc3cc(C)ccc3C)nc(Nc3ccc(C)cc3)n2)cc1 as the compound, how does the inhibition read?
**A.** The inhibition was 37% (active).

**Q.** Which inhibition does the source give for Cc1ccc(C2c3[nH]c4ccccc4c3C[C@H]3C(=O)N(c4ccccc4C(=O)NC4CCCCC4)C(=O)N23)cc1 (stereo partly specified) here?
**A.** The inhibition was -9.46% (inactive).
